The text below walks through data of PubChem BioAssay AID449762 (Southern Research Specialized Biocontainment Screening …, 2010).

Structures are written as SMILES. Screen size: about 330,000 compounds; about 1,900 (0.58%) were called active. Another 4% or so got no clear call; they are omitted. Not all results are given here. Results with a measured potency or affinity are listed apart. A number with no mark means an inactive call. Cut-off read from the data, not from the text of the source: inconclusive = inhibition above about 70% without an active follow-up result; inactive = below that.

The experiment is described as follows: M. tuberculosis growth inhibition, HTS (AID 449762).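 Note: bacterial growth assessed after seven days of incubation.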 Conditions: M. tuberculosis H37Rv growth inhibition, 7H9 media; at 25 µM; hits give high values.
What is called inhibition is the drop in the measured response relative to a control, in per cent. For the compound `COc1cc(OC)c(C(=O)OCC(=O)Nc2c(C)n(C)n(-c3ccccc3)c2=O)cc1OC`, the inhibition was 1.54%.
For the compound `O=C1NC[C@H](c2ccccc2)N(CC2CCCCC2)C1=O`, the inhibition is -2.23%.
Turning to `C/C(=N\Nc1ccc([N+](=O)[O-])cc1)c1ccc(N)cc1`, the inhibition was -12.2%.
In the case of `C/C(=N\Nc1ccccc1)c1cccc(N)c1`, the inhibition was -1.02%.
Regarding `Cn1cnc(S(=O)(=O)N2CCN(c3ccc(Cl)cc3)CC2)c1`, the inhibition is 1.05%.
As for `CC(C)COC(=O)Nc1ccccc1C(=O)N1CCOCC1`, the inhibition was -0.44%.
As to `Cc1ccc(N(Cc2cc3ccccc3[nH]c2=O)S(C)(=O)=O)cc1`, the inhibition was -5.78%.
The value for `O=c1[nH][nH]c(-c2ccccc2O)c1C(C[N+](=O)[O-])c1ccccc1` (stereo unspecified) was 25.6%; that for `Cc1[nH]c2ccccc2c1C(C[N+](=O)[O-])c1cccc(O)c1` (stereo unspecified) was 0.72%; that for `O=C(N/N=C/c1ccco1)c1cc(-c2cccc(Br)c2)nc2ccccc12` was 5.09%.
Consider `CCOc1ccc2nc(N/C(N)=N/C(=S)Nc3ccc(C)c(C)c3)nc(C)c2c1`, for which the inhibition is 39.5%.
The figure for `CCNC(=S)/N=C(\N)Nc1nc(C)c2cc(C)ccc2n1` is 26.4%.
For the compound `Cc1cccc(NC(=S)/N=C(\N)Nc2nc(C)c3cc(C)ccc3n2)c1`, the inhibition is 8.71%.
As for `CCOc1ccc2nc(N/C(N)=N/C(=S)Nc3ccc(OC)cc3)nc(C)c2c1`, the inhibition is 1.27%.
The figure for `COc1ccc(N2CCN(C(=O)c3cc4cc(Cl)ccc4[nH]3)CC2)cc1` is -7.94%; for `COc1ccc(Cl)cc1NC(=O)CN1CCCCCC1` it is -5.19%; for `Cc1ccc(S(=O)(=O)CC(=O)N2CCN(c3ccc(F)cc3)CC2)cc1` it is -10.4%.
With `O=c1c2ccccc2c(=O)n2n1Cc1ccccc1C2`, the inhibition is 0%.
For `CCC1CSC(Nc2ccc(C(=O)/C=C/c3ccc(Oc4ccccc4)cc3)cc2)=N1` (stereo unspecified), the inhibition is 4.72%.
In the case of `Cc1cccc(/C=C/C(=O)c2ccc(N3CCOCC3)cc2)c1`, the inhibition was -1.54%.
The figure for `Cc1ccc(N(CC(O)CN2C(=O)NC(C)(C)C2=O)S(=O)(=O)c2ccc([N+](=O)[O-])cc2)cc1` (stereo unspecified) is 0.97%.
The value for `COC(=O)c1cc(C(=O)OC)[nH]n1` was -0.31%; that for `COc1ccccc1NC(=O)N1CCCC1C(=O)NCc1ccccc1Cl` (stereo unspecified) was 3.2%.
For the compound `Cc1ccc(S(=O)(=O)/N=C(\CN2CCCCC2)N2CCOCC2)cc1`, the inhibition was -3.15%.
`Cc1ccc(S(=O)(=O)/N=C(\CN2CCOCC2)N2CCOCC2)cc1`: the inhibition was 2.72%.
As to `CC(=O)c1c(C)[nH]c(C(=O)CSc2nc3ccccc3c(=O)n2CCCO)c1C`, the inhibition is 10.8%.
`O=C(NC1CCOCC1)C1CCC(=O)N(Cc2ccc(Cl)cc2)C1` (stereo unspecified): the inhibition is -7.32%.
As for `Cc1ccc(C(=O)C2CCOC(C)(C)C2)cc1` (stereo unspecified), the inhibition is -6.79%.
As for `Cc1ccc(-c2csc(N3CCC[C@@H]3C(=O)NCCn3c(-c4ccncc4)nc4ccccc43)n2)cc1`, the inhibition is 58.4%.
With `Cc1ccc(-c2csc(NCCn3c(-c4ccncc4)nc4ccccc43)n2)cc1`, the inhibition was -3.83%.
Consider `COc1cc2c(cc1OC)CN(C1CCC(C)CC1)CC2` (stereo unspecified), for which the inhibition was 8.03%.
As for `CC(C)N=C(NC#N)SCc1ccccc1F`, the inhibition was -3.3%.
As for `COc1ccc(CCNc2nc(C)nc3c2oc2ccccc23)cc1OC`, the inhibition was 2%.
The value for `CCNc1nc(C)nc2c1oc1ccccc12` was 2.03%; that for `COc1ccccc1NS(=O)(=O)c1cccc(C(=O)NN)c1` was -5.02%; that for `COc1cc(NC(=O)Cc2ccc([N+](=O)[O-])cc2)c(C(=O)O)cc1OC` was 20.1%.
`O=C(/C=C/c1cccnc1)c1ccccc1O`: the inhibition is 4.14%.
`O=C(/C=C/c1cccnc1)c1ccc(O)cc1`: the inhibition is 2.21%.
Consider `COc1cc(C(=O)/C=C/c2cccnc2)ccc1O`, for which the inhibition is 52.2%.
Take `CN(C)c1ccc(C(=O)/C=C/c2cccnc2)cc1`: the inhibition is -3.39%.
Regarding `Cc1ccc2nc(-c3ccc(NC(=O)CCS(=O)(=O)c4ccccc4)cc3)sc2c1`, the inhibition is 1.52%.
With `O=C(CN(Cc1ccco1)C(=O)CNS(=O)(=O)c1ccccc1)NCc1ccccc1`, the inhibition was 0.41%.
Regarding `Cc1ccc(N2C(=O)C3C4C=CC(CNC(=S)Nc5ccc(Cl)cc5)(O4)C3C2=O)cc1` (stereo unspecified), the inhibition is 0.99%.
As for `Cc1ccc(NC(=O)Nc2ccc3c(c2)CCC3)c(C)c1`, the inhibition was -10.3%.
For `Cc1ccc2[nH]c3nc(N/N=C/c4cccc(O)c4)nnc3c2c1`, the inhibition is 3.58%.
On to `O=Nc1ccc(NOC(=O)c2ccccc2)cc1`, for which the inhibition is 14%.
Regarding `Cc1ccc(C(=O)ONc2ccc(N=NC(=O)c3ccccc3O)cc2)cc1`, the inhibition was 2.47%.
The figure for `CCCn1c(C)cc(C(=O)CN2C(=O)c3cccc(N)c3C2=O)c1C` is -10%.
On to `COc1ccc(-c2[nH]ncc2N=Nc2ccccc2)cc1`, for which the inhibition was 8.09%.
The figure for `Oc1ccc(Cl)cc1N=Nc1ccccc1` is -8.24%; for `CCOC(=O)c1[nH]c2ccccc2c1NC(=O)c1ccc(Br)o1` it is -1.61%; for `CN(C)c1ccc(/C=C/c2cc[n+](C)cc2)cc1` it is 7.78%.
The figure for `CN(C)c1ccc(/C=C/c2cccc[n+]2[O-])cc1` is 1.21%; for `Cc1cc(C(=O)OCC(=O)Nc2cccc(F)c2)c(C)n1C1CC1` it is 0.41%; for `CCN(CC)CCn1c(SCC(=O)Nc2ccc(F)cc2)nc2c(sc3ccccc32)c1=O` it is 4.95%.
As for `CCN(CC)CCn1c(SCC(=O)NCc2ccccc2)nc2c(sc3ccccc32)c1=O`, the inhibition is 6%.
Consider `COCCn1c(-c2ccccc2)cc(C(=O)O)c1C`, for which the inhibition is 6.01%.
Consider `COc1ccc(CNC(=O)Nc2ccc(C)c(C)c2)cc1`, for which the inhibition was -5.48%.
Regarding `CC(=O)NC(=S)Nc1ccc(NC(=O)COc2ccc(Cl)cc2Cl)cc1`, the inhibition was 0.45%.
As for `CC(=O)Nc1ccc(NC(=O)COc2ccc(Cl)cc2Cl)cc1`, the inhibition is -0.58%.
Regarding `COC(=O)c1ccc(NC(=O)Cn2nc(SC)n(N)c2=S)cc1`, the inhibition was -4.09%.
For `Cc1ccc(Sc2nc([N+](=O)[O-])nn2C)cc1`, the inhibition is 6.48%.
Regarding `Cn1nc([N+](=O)[O-])nc1Sc1ccc(Cl)cc1`, the inhibition was 0.18%.
`CC(=O)Nc1ccc(CN2CCN(CCc3ccccc3)C(CCO)C2)cc1` (stereo unspecified): the inhibition is -3.1%.
`CCCCS/C(N)=N/N=C/c1ccccc1O`: the inhibition is 1.14%.
As to `Cc1ccc(O)c(C=Nc2cc(C)ccc2O)c1`, the inhibition is -4.69%.
Regarding `COc1ccc(CCNc2nc(-c3ccc(O)cc3)cs2)cc1OC`, the inhibition was 3.36%.
`C=CCCC(=O)N1CCCC(C(=O)c2cccc(OC)c2)C1` (stereo unspecified): the inhibition is 5.01%.
Regarding `OC(CN1CCN(c2ccccc2)CC1)Cn1c2ccccc2c2ccccc21` (stereo unspecified), the inhibition is 14.7%.
Turning to `CN1CCN(CC(O)Cn2c3ccccc3c3ccccc32)CC1` (stereo unspecified), the inhibition was 6.36%.
For the compound `Cc1noc(C)c1COC(=O)c1ccc2c(c1)S(=O)(=O)c1ccccc1C2=O`, the inhibition is -4.63%.
Consider `Brc1ccc2c(c1)C(c1cccs1)=NNC(c1cccnc1)=N2`, for which the inhibition is 1.73%.
With `NC(=O)CC(NC(=O)Cc1ccc(Br)cc1)c1ccc(N2CCN(c3ccccn3)CC2)c([N+](=O)[O-])c1` (stereo unspecified), the inhibition is 2.89%.
Take `C[C@H](CO)N1C[C@H](C)[C@@H](CN(C)S(C)(=O)=O)Oc2c(NC(=O)C3CC3)cccc2C1=O`: the inhibition was 1.46%.
Regarding `CCSC1=NC(C)(C)C=C(/C=C/c2ccc(Cl)cc2Cl)N1`, the inhibition was 46.6%.
For `CC(C)SC1=NC(C)(C)C=C(/C=C/c2ccc(Cl)cc2Cl)N1`, the inhibition was 23.8%.
On to `COc1ccc(C(=O)Nc2cccc([N+](=O)[O-])c2)cc1Br`, for which the inhibition was -1.62%.
On to `COc1nccc(-c2ccc(F)cc2)c1C#N`, for which the inhibition was 6.03%.
The figure for `COc1ccc2[nH]c3c(Cl)ncnc3c2c1` is -0.24%.
As for `COc1ccc2c(c1)[nH]c1c(C)nccc12`, the inhibition is 34.6%.
Turning to `COc1ccc(NC(C)C(=O)N/N=C/c2c(O)ccc3ccccc23)cc1` (stereo unspecified), the inhibition is -2.98%.
With `CN(C)S(=O)(=O)N1CCCN(S(=O)(=O)N(C)C)CC1`, the inhibition was -7.77%.
Turning to `Cc1ccc(NC(=O)Cc2ccc(Cl)cc2)cc1S(=O)(=O)N1CCCCCC1`, the inhibition is -4.17%.
Regarding `CCCCC(=O)Nc1ccc(C)c(S(=O)(=O)N2CCCCCC2)c1`, the inhibition was -1.76%.
For the compound `Cc1c(NC(=O)CC2NC(=O)NC2=O)c(=O)n(-c2ccccc2)n1C` (stereo unspecified), the inhibition was 4.59%.
The value for `Cc1ccc(NC(=O)CSc2nc(N)cc(=O)[nH]2)cc1S(=O)(=O)N1CCCCCC1` was -1.26%; that for `Cc1ccc(S(=O)(=O)NNC(=O)c2ccc(O)cc2)cc1` was 9.92%; that for `Cc1ccc(C(=O)NNS(=O)(=O)c2ccccc2[N+](=O)[O-])cc1` was 4.03%.
`C#CC[N+]1(C)C2CCC1CC(O)C2` (stereo unspecified): the inhibition is 6.2%.
Turning to `COC(=O)/C(=C\c1c(OC)cc(OC)cc1OC)C(=O)c1ccc2c(c1)OCO2`, the inhibition was 17%.
The figure for `CCN1C(=O)CSc2ccc(C(=O)NCc3ccccc3)cc21` is -4.41%; for `CC(=O)O/C(=C\c1cn(C(C)=O)c2ccccc12)C(=O)O` it is -13.8%.
Turning to `CC(=O)n1cc(C=C2C(=O)NC(=O)NC2=O)c2ccccc21`, the inhibition is 6.36%.
On to `Cc1oc(-c2ccc(Cl)cc2)nc1CS(=O)CC(=O)NC1CCCC1` (stereo unspecified), for which the inhibition is -1.04%.
On to `COc1cccc(N=Nc2c(N)[nH]n3c(=O)cc(-c4ccccc4)nc23)c1`, for which the inhibition was 54.1%.
For the compound `Nc1[nH]n2c(=O)cc(-c3ccccc3)nc2c1N=Nc1ccc(S(N)(=O)=O)cc1`, the inhibition is 6.74%.
